According to PubChem BioAssay (NCATS):
Values joined by “and” are separate entries in the source; they are usually repeats but may differ in a detail not shown here. Equal values may be shown once. Results filed as inconclusive are left out. Entries that show only a call come without a potency. A number with no mark means an inactive call. Active and inactive are the calls of the source. Calls come from the whole dose curve; as a rule, active = well fitted inhibition curve with a large enough effect; inconclusive = small, poorly fitted or top-dose-only effect; inactive = flat fitted curve, though single readings scatter.

Tests used:
HEK293 = assay: Cytotoxic Profiling of Annotated Libraries Using Quantitative High-Throughput Screening (AID 1296008); details: Five cell lines viability, CellTiter-Glo ATP luminescence, 48-72 h; max response: stronger effect = lower value
In short: (§1)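 Compounds were pin-transferred onto cells and incubated 48 or 72 hr at 37 degree Celsius, 95% humidity. CellTiter-Glo was added, plates sat 10 min at room temperature, then ATP-coupled luminescence was imaged as the viability read-out.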

HaCat = assay: as above; details: Five cell lines viability, CellTiter-Glo ATP luminescence, 48-72 h; max response: stronger effect = lower value
In short: as §1

KB-3-1 = assay: as above; details: Five cell lines viability, CellTiter-Glo ATP luminescence, 48-72 h; max response: stronger effect = lower value
In short: as §1

JCK = assay: qHTS profiling for inhibitors of Plasmodium falciparum proliferation (AID 504749); details: P. falciparum in erythrocytes, SYBR Green DNA, 72 h; series mostly up to 28.7 µM
In short: (§2)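 Quantitative HTS: compounds pinned into medium, infected erythrocytes added (0.3% parasitemia, 2.5% hematocrit), 72 h culture at 37 C under 5% CO2. Saponin/Triton lysis with SYBR Green I, overnight RT, then fluorescence read.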

P93_24 = assay: as above; details: P. falciparum in erythrocytes, SYBR Green DNA, 72 h; series mostly up to 28.7 µM
In short: as §2

P94_40 = assay: as above; details: P. falciparum in erythrocytes, SYBR Green DNA, 72 h; series mostly up to 28.7 µM
In short: as §2

PAD = assay: as above; details: P. falciparum in erythrocytes, SYBR Green DNA, 72 h; series mostly up to 28.7 µM
In short: as §2

PC15 = assay: as above; details: P. falciparum in erythrocytes, SYBR Green DNA, 72 h; series mostly up to 28.7 µM
In short: as §2

PC26 = assay: as above; details: P. falciparum in erythrocytes, SYBR Green DNA, 72 h; series mostly up to 28.7 µM
In short: as §2

PC49 = assay: as above; details: P. falciparum in erythrocytes, SYBR Green DNA, 72 h; series mostly up to 28.7 µM
In short: as §2

SC27B = assay: as above; details: P. falciparum in erythrocytes, SYBR Green DNA, 72 h; series mostly up to 28.7 µM
In short: as §2

TAB109 = assay: as above; details: P. falciparum in erythrocytes, SYBR Green DNA, 72 h; series mostly up to 28.7 µM
In short: as §2

TAB113 = assay: as above; details: P. falciparum in erythrocytes, SYBR Green DNA, 72 h; series mostly up to 28.7 µM
In short: as §2

TAB165 = assay: as above; details: P. falciparum in erythrocytes, SYBR Green DNA, 72 h; series mostly up to 28.7 µM
In short: as §2

CRL-7250 = normal cell line; assay: Cytotoxic Profiling of Annotated Libraries Using Quantitative High-Throughput Screening (AID 1296008); details: Five cell lines viability, CellTiter-Glo ATP luminescence, 48-72 h; max response: stronger effect = lower value
In short: as §1

GB4 = assay: qHTS profiling for inhibitors of Plasmodium falciparum proliferation (AID 504749); details: P. falciparum in erythrocytes, SYBR Green DNA, 72 h; series mostly up to 28.7 µM
In short: as §2

HB3 = assay: as above; details: P. falciparum in erythrocytes, SYBR Green DNA, 72 h; series mostly up to 28.7 µM
In short: as §2

N140 = assay: as above; details: P. falciparum in erythrocytes, SYBR Green DNA, 72 h; series mostly up to 28.7 µM
In short: as §2

W2 = assay: as above; details: P. falciparum in erythrocytes, SYBR Green DNA, 72 h; series mostly up to 28.7 µM
In short: as §2

ICS = assay: as above; details: P. falciparum in erythrocytes, SYBR Green DNA, 72 h; series mostly up to 28.7 µM
In short: as §2
Note: nearly all actives have a fitted effect of over 60% in size.
Potency is the fitted concentration of half-maximal effect.

CS(=O)(=O)c1ccc(-n2nc(C(F)(F)F)cc2-c2ccc(F)cc2)cc1
max response (HEK293): 1.42%
outcome (HaCat): inactive
max response (KB-3-1): -2.3%

Cc1nc2ccccc2n1Cc1ccc(Cl)cc1
Potency (JCK): inactive
Potency (P93_24): inactive
Potency (P94_40): inactive
Potency (PAD): inactive
Potency (PC15): inactive
Potency (PC26): inactive
Potency (PC49): inactive
Potency (SC27B): inactive
Potency (TAB109): inactive
Potency (TAB113): inactive
Potency (TAB165): inactive
Potency (CRL-7250): 2.11 µM (active)
Potency (HEK293): 1.68 µM (active)
max response (KB-3-1): -8.87%

Fc1ccc2[nH]c(CN3CCN(c4ccccn4)CC3)cc2c1
max response (CRL-7250): -22.3%
max response (KB-3-1): -22.6%

CCCCCCCCCCCC(=O)[O][Sn]([CH2]CCC)([CH2]CCC)[O]C(=O)CCCCCCCCCCC
Potency (GB4): inactive
Potency (HB3): inactive
Potency (JCK): inactive
Potency (N140): inactive
Potency (P93_24): inactive
Potency (P94_40): inactive
Potency (PAD): inactive
Potency (PC15): inactive
Potency (PC49): inactive
Potency (SC27B): inactive
Potency (TAB109): inactive
Potency (TAB113): inactive
Potency (TAB165): inactive
Potency (W2): inactive
max response (CRL-7250): -26.6%
max response (HEK293): -9.3%
outcome (HaCat): inactive
max response (KB-3-1): -5.63%

CCCCCCCCCCCCCCCCCC(=O)O
Potency (GB4): inactive
Potency (HB3): inactive
Potency (ICS): inactive
Potency (JCK): inactive
Potency (N140): inactive
Potency (P93_24): inactive
Potency (P94_40): inactive
Potency (PAD): inactive
Potency (PC15): inactive
Potency (PC26): inactive
Potency (PC49): inactive
Potency (SC27B): inactive
Potency (TAB113): inactive
Potency (TAB165): inactive
Potency (W2): inactive
outcome (HEK293): inactive
outcome (HaCat): inactive
max response (KB-3-1): -8.88%

O=Cc1ccc(O)c(O)c1O
Potency (HEK293): 26.6 µM (active)
outcome (HaCat): inactive

CCCOC(=O)c1ccc(O)cc1
Potency (GB4): inactive
Potency (HB3): inactive
Potency (ICS): inactive
Potency (JCK): inactive
Potency (N140): inactive
Potency (P93_24): inactive
Potency (P94_40): inactive
Potency (PAD): inactive
Potency (PC15): inactive
Potency (PC26): inactive
Potency (PC49): inactive
Potency (SC27B): inactive
Potency (TAB109): inactive
Potency (TAB113): inactive
Potency (TAB165): inactive
Potency (W2): inactive
max response (CRL-7250): 4.61%
max response (HEK293): -6.34%
max response (KB-3-1): -6.63% and -13.7%

[O-][n+]1ccccc1SSc1cccc[n+]1[O-]
Potency (GB4): 0.757 µM (active)
Potency (HB3): 0.891 µM (active)
Potency (ICS): 0.794 µM (active)
Potency (JCK): 4.47 µM (active)
Potency (N140): 0.708 µM (active)
Potency (P93_24): 1 µM (active)
Potency (P94_40): 0.794 µM (active)
Potency (PAD): 0.891 µM (active)
Potency (PC15): 2.24 µM (active)
Potency (PC26): 1.51 µM (active)
Potency (PC49): 1.41 µM (active)
Potency (SC27B): 0.891 µM (active)
Potency (TAB109): 0.891 µM (active)
Potency (TAB113): 0.891 µM (active)
Potency (TAB165): 0.891 µM (active)
Potency (W2): 0.757 µM (active)
Potency (CRL-7250): 0.461 µM (active)
Potency (HEK293): 0.411 µM (active)
Potency (HaCat): 0.731 µM (active)

O=C(CCN1CCN(CCO)CC1)N1c2ccccc2Sc2ccc(C(F)(F)F)cc21
Potency (ICS): 11.2 µM (active)
Potency (JCK): inactive
Potency (N140): 12.6 µM (active)
Potency (P93_24): 12.6 µM (active)
Potency (PAD): inactive
Potency (SC27B): inactive
Potency (TAB113): inactive
Potency (W2): 7.57 µM (active)
max response (CRL-7250): -6.26%
max response (HEK293): -1.82%
max response (HaCat): -4.28%
max response (KB-3-1): -4.21%

c1ccc2sc(SN3CCOCC3)nc2c1
Potency (GB4): inactive
Potency (HB3): inactive
Potency (ICS): 12.6 µM (active)
Potency (JCK): inactive
Potency (P94_40): inactive
Potency (PC15): inactive
Potency (PC26): inactive
Potency (PC49): inactive
Potency (SC27B): inactive
Potency (TAB113): inactive
outcome (CRL-7250): inactive
outcome (HEK293): inactive
outcome (HaCat): inactive
max response (KB-3-1): 0.575%

CC1(C)S[C@@H]2[C@H](NC(=O)[C@H](N)c3ccc(O)cc3)C(=O)N2[C@H]1C(=O)O
max response (CRL-7250): -12.2%
outcome (HEK293): inactive
max response (KB-3-1): 11.9% and 8.22%
